The target of this experiment is Voltage-dependent L-type calcium channel subunit alpha-1C (Rattus norvegicus) (UniProt P22002). The experiment in a line: ERF_FR_IC_rCACNA1C_Dihydropyridine: Eurofins (ERF) Calcium Ion Channel Binding (Dihydropyridine Site) LeadHunter Assay for rat Cav1.2 (L-type), conducted at France lab site. The protocol: ERF_FR_IC_rCACNA1C_Dihydropyridine is a biochemical, single-readout assay that uses extracted gene-proteins in a cell-free assay. Measurements were taken 1.5 hour after chemical dosing in a 96-well plate. See Cav1.2 (L-type) Rat Calcium Ion Channel Binding (Dihydropyridine Site) Assay, Cerep.ERF_FR_IC_rCACNA1C_Dihydropyridine is an assay component calculated from the ERF_FR_IC_rCACNA1C_Dihydropyridine assay. It is designed to measure radioligand binding using a type of binding reporter as detected by scintillation counting with radiometry technology.Data from the assay component ERF_FR_IC_rCACNA1C_Dihydropyridine was analyzed at the assay endpoint, ERF_FR_IC_rCACNA1C_Dihydropyridine, in the positive analysis fitting direction relative to DMSO as the negative control and baseline of activity. Using a type of binding reporter, loss-of-signal activity can be used to understand changes in binding as they relate to gene CACNA1C. To generalize the intended target to other relatable targets, this assay endpoint is annotated to the ion channel intended target family, where the subfamily is voltage gated (Calcium).
Rat brain cells are incubated for 90 minutes at room temprature with [3H]nitrendipine (0.25 nM) ligand and Nitrendipine as control inhibitor. Test Sample Requirements: Minimum for 1) Screen: 60 ul of 10 mM stock -OR- 1 mg (pre-weighed) for 10 uM final testing. […]

Calls of active or inactive are those of the source. How the source made its calls: active means hit-call score of the fitted dose curve at least 0.9, where 1 is the maximum; inactive means score below 0.9.

Sequence of Voltage-dependent L-type calcium channel subunit alpha-1C (Rattus norvegicus) (P22002 whole entry, looked up): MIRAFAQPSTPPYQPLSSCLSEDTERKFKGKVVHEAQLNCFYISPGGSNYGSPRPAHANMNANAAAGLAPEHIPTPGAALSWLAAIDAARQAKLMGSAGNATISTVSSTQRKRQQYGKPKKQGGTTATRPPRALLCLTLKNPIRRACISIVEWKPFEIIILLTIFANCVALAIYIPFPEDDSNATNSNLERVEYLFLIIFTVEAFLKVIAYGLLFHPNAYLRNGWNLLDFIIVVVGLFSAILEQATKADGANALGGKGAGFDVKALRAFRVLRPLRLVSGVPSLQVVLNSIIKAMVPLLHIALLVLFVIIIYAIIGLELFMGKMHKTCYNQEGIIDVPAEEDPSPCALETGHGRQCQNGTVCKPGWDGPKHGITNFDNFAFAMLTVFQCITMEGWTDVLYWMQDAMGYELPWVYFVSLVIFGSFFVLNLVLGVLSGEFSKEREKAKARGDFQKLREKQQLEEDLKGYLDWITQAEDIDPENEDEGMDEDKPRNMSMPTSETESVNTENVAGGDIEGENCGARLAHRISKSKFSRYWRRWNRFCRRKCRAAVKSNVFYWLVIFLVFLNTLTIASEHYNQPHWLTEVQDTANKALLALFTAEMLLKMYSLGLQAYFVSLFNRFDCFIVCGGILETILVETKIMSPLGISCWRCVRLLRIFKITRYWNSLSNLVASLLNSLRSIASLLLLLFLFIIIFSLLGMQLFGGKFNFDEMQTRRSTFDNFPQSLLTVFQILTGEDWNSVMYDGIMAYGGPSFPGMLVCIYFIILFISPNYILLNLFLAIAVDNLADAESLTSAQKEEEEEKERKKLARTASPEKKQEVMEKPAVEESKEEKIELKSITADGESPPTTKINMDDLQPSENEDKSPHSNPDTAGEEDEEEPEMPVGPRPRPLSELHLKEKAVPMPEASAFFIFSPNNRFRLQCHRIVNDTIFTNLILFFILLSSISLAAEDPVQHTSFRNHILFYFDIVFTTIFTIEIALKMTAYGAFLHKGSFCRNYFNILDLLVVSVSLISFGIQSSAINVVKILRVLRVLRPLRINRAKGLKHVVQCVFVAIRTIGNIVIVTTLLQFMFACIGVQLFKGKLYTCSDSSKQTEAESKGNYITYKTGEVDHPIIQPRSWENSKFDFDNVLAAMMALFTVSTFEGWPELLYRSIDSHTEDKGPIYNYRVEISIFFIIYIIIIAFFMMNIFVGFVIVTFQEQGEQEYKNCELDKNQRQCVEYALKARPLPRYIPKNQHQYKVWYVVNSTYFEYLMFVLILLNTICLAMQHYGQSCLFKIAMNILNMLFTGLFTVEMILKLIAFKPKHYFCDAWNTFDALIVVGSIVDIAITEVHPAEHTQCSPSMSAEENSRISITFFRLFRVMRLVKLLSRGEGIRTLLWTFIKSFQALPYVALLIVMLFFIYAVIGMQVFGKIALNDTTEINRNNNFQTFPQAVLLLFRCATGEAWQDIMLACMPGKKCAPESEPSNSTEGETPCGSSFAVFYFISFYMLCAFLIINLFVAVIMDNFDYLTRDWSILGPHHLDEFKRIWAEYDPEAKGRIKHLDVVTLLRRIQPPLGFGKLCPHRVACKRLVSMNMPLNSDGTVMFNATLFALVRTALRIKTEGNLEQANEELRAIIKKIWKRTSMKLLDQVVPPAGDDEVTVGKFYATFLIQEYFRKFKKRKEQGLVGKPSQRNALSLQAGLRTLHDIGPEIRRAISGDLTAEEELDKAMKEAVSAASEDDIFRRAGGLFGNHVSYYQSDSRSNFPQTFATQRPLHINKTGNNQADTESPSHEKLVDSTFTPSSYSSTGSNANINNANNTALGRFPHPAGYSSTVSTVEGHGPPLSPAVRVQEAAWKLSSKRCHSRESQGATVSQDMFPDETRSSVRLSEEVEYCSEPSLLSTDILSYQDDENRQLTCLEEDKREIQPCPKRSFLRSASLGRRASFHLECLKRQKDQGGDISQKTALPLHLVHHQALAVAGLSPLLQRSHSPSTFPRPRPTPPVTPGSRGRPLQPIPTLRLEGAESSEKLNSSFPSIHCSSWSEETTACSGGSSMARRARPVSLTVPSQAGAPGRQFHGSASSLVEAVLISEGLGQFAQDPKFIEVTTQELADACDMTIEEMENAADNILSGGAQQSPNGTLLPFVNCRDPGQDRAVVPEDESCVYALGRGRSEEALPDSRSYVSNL

Broadly, the AC50 is the concentration at which the activity in the assay is half-maximal. Take `COc1cc(CCC(=O)CC(=O)CCc2ccc(O)c(OC)c2)ccc1O`: the concentration at half-maximal activity (AC50) is 3.16 µM (active).
